Shown is part of a subset that was picked to be rich in hits.
AmpC no deterg: qHTS Inhibitors of AmpC Beta-Lactamase (assay without detergent) | P00811 | AmpC nitrocefin hydrolysis, absorbance 480 nm, 0.0001% Triton | Potency, µM (highest dose often 57.1 µM), for inactives: at the top dose activity change, negative = inhibition, hits mostly inhibitors | actives 0.52% (n = 330,000) | AID 485341, 2010;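 note: potency is the fitted concentration of half-maximal effect; plate controls were no compound for no effect and no enzyme for full effect; nearly all actives have a fitted effect of over 20% in size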
Target sequence (P00811 whole entry, looked up): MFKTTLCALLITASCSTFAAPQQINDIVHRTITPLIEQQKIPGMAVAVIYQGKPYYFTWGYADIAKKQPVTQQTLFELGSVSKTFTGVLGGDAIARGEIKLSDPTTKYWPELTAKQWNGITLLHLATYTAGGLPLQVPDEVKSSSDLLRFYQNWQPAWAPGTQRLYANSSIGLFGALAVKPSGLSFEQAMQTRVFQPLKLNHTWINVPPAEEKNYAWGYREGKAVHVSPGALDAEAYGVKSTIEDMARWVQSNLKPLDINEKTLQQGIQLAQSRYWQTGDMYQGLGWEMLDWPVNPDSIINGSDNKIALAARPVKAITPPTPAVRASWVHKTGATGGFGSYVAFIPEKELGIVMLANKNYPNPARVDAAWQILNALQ
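AmpC (5.3 nM in the dispensed reagent) in 20 mM phosphate pH 7.0 with 0.01% (detergent screen) or 0.0001% Triton X-100 was preincubated with compounds for 15 min at room temperature. Nitrocefin was then added from an 800 uM solution, and hydrolysis was followed at 480 nm.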
AmpC detergent: qHTS Inhibitors of AmpC Beta-Lactamase (assay with detergent); actives 0.041% (n = 370,000); Potency, µM (titrated, usually from 114 µM), without a hit: at the top dose activity change, negative = inhibition, hits mostly inhibitors; P00811; AID 485294, 2010; AmpC hydrolysis of nitrocefin, absorbance 480 nm, 0.01% Triton;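 note: potency is the fitted concentration of half-maximal effect; 0% = no-compound wells and -100% = no-enzyme wells; nearly all actives have a fitted effect of over 25% in size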
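AmpC (5.3 nM in the dispensed reagent) in 20 mM phosphate pH 7.0 with 0.01% (detergent screen) or 0.0001% Triton X-100 was preincubated with compounds for 15 min at room temperature. Nitrocefin was then added from an 800 uM solution, and hydrolysis was followed at 480 nm.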
SARS PLpro yeast: qHTS of Yeast-based Assay for SARS-CoV PLP | S. cerevisiae expressing SARS-CoV PLpro, growth rescue | Potency, µM (top dose mostly 32.9 µM), for inactives: at the top dose activity, positive = growth rescue, most hits filed as activators | actives 0.19% (n = 330,000) | AID 485353, 2010; calls by dose curve; note: potency is the fitted concentration of half-maximal effect; 0% is about no effect; nearly all actives have a fitted effect of over 55% in size
Shiga inhibitor: A qHTS for Small Molecule Inhibitors of Shiga Toxin; AID 2315, 2010; actives 9.2% (n = 290,000); inhibition, % at 38.7 µM; Vero cells, Shiga toxin protein synthesis inhibition reporter; in the data active = inhibition mostly above about 28%, no sharp cut-off; inactive = mostly below about 43%; note: 0% is about no effect
AMA1-RON2 inh: qHTS for Inhibitors of AMA1-RON; Towards Development of Antimalarial Drug Lead: Primary Screen. AlphaScreen AMA1-biotinylated RON2 peptide binding. Potency, µM (highest dose often 58.2 µM), inactives show at the top dose activity change, negative = inhibition, usual class: inhibitors. actives 0.2% (n = 360,000);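 note: potency is the fitted concentration of half-maximal effect; 0% = vehicle wells and -100% = peptide control; nearly all actives have a fitted effect of over 45% in size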
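AMA1 (3D7) with his tag at 25 nM final met compounds first, then biotinylated RON2 peptide at 25 nM; detection used donor plus acceptor beads, 10 µg/mL apiece, read by AlphaScreen after 30 min at room temperature.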
CHX counter: Cycloheximide Counterscreen for Small Molecule Inhibitors of Shiga Toxin | AID 2314, 2010 | actives 12% (n = 300,000) | max response, % | cell reporter, cycloheximide protein synthesis inhibition counterscreen; in the data active = max response mostly above about 13%, no sharp cut-off; inactive = mostly below about 14%; note: read at 38.3 µM for the half of the compounds with a filed dose; 0% is about no effect
* marks the source's active call; other numbers are inactive results; ? = inconclusive; nt = not tested or not shown. Unless noted, calls come from the whole dose curve; as a rule, active = well fitted curve in the direction sought with a large enough effect; inconclusive = small, poorly fitted or top-dose-only effect, or another doubt; inactive = no such curve, though single readings can be large; an effect the other way counts as inactive or inconclusive.

SMILES	AmpC no deterg	AmpC detergent	SARS PLpro yeast	Shiga inhibitor	AMA1-RON2 inh	CHX counter
Cc1nc(S/C(=C\c2ccc(-c3ccc(C(=O)O)c(Cl)c3)o2)C(=O)O)n[nH]1	-35%	-3%	1%	3	18µM*	-3
Cc1ccc(C(=O)Nn2cnc3scc(-c4cccs4)c3c2=O)c(O)c1	-42%	1%	8%	-5	?	9
COC(=O)CN1C(=O)[C@H]2[C@@H](C3CC3)N3C(=O)CN(CCO)C(=O)[C@@]3(Cc3ccccc3)[C@H]2C1=O	0%	-20%	6%	-5	-3%	1
O=C1/C(=C/c2ccc([N+](=O)[O-])cc2)Oc2cc(O)ccc21	-33%	2%	-6%	67*	0%	40*
O=C(/C=C/c1ccccc1)c1ccc2c(c1)OCCCCO2	-27%	2%	-11%	41*	2%	43*
CC(C)c1ccc(NC(=O)c2sccc2-n2cccc2)cc1	-21%	2%	-15%	158*	-15%	56*
OCCN(CCO)c1ccc(C(c2ccc(Cl)cc2)c2ccc(N(CCO)CCO)cc2Cl)c(Cl)c1	171%	16%	12%	2	0%	-4
COc1cc(OC)c(/C=N/N2CCN(c3ccccc3OC)CC2)c(OC)c1	117%	-5%	-14%	65*	-1%	24*
CCOC(=O)C1CCCN(C(=O)CCc2nnc(-c3ccc(C(C)=O)s3)o2)C1 (stereo not given)	31%	1%	-15%	109*	15%	63*
N#C/C(=N/Nc1ccc([N+](=O)[O-])cc1)C(=N)N1CCCCC1	-36%	-11%	-5%	104*	-5%	31*
O=C(Nc1ccccc1)Nc1cccc(NC(=O)Nc2ccccc2)c1F	-31%	1%	-3%	47	-7%	18*
Cc1cc(C)c(C(=O)/C=C/C=C/c2ccccc2)c(=O)[nH]1	-16%	-10%	-2%	52*	-2%	25*
COc1ccc(NC(=O)N2CCCc3ccccc32)cc1	-7%	-14%	-7%	122*	0%	18*
C=CCN1C(=O)/C(=C/c2ccc(OC(C)=O)c(OCC)c2[N+](=O)[O-])SC1=S	-49%	8%	-4%	103*	?	27*
COc1cc(S(=O)(=O)N2CCN(c3ccc(F)cc3)CC2)ccc1Cl	-17%	-6%	-6%	15	3%	-3
CCC(C)NC(=O)c1ccc2nc(CCc3ccccc3)oc2c1 (stereo not given)	nt	-1%	nt	nt	nt	nt
Nc1c(-c2ccc(Cl)cc2)nnn1-c1ccccc1	-21%	3%	-12%	98*	0%	45*
O=C(c1ccc(Cl)c([N+](=O)[O-])c1)N(Cc1ccc(Cl)cc1)C1CCS(=O)(=O)C1 (stereo not given)	37%	-7%	7%	5	5%	-1
CCOc1ccc(-c2noc(-c3cccnc3)n2)cc1OCC	-5%	-3%	0%	12	14%	1
CCN(CC(=O)NCc1cccs1)C(=O)/C=C/c1ccc(F)cc1	nt	nt	nt	nt	-10%	nt
O=C(NCC1CCCO1)c1cc2cc(F)ccc2[nH]1 (stereo not given)	-16%	-4%	0%	38*	-7%	27*
COc1ccccc1NC1=C(NC(C)=O)C(=O)c2ccccc2C1=O	-9%	3%	-4%	27	16%	7
Cc1cccc(NS(=O)(=O)c2ccc(C)c(NS(=O)(=O)c3cccs3)c2)c1	-19%	2%	7%	nt	-5%	nt
CC(=O)c1ccc(NC(=O)N2CCCC(C(=O)c3ccc4c(c3)OCO4)C2)cc1 (stereo not given)	-36%	1%	-2%	53*	5%	16*
Cc1ccn2c(=O)cc(COc3ccc(NC(=O)COc4ccc(C)c(C)c4)cc3)nc2c1	nt	-1%	nt	nt	nt	nt
CC(=O)N1CCN(c2ccc(NC(=O)c3ccccc3Cl)cc2)CC1	-14%	-15%	-4%	3	-2%	-1
CC(C)(C)[C@@H]1C=C(C(=O)O)[C@H](c2ccc(Cl)cc2)N1S(=O)(=O)c1ccccc1	-15%	nt	?	nt	9%	nt

Source: PubChem BioAssay (National Center for Advancing Translational Sciences (NCATS))
